Experimental data as given in PubChem BioAssay (NCI).
Compounds without any hit were thinned out: in the full panel of roughly 83,000, 20% have a hit.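 For each line, cells grew in 96-well plates with the test compound present at a single concentration for 48 hours.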 A number with no mark means an inactive call. Activity calls are given as the source filed them. How the source made its calls: active means growth percent below 10; inactive means the rest.

These molecules were tested on MDA-MB-435 melanoma (assay: NCI-60 one-dose screen, 48 h (100 = growth as untreated, 0 = no growth, -100 = all killed)). Details: 10 µM.

SMILES | growth
O=C(CCl)Nc1ccc2c(c1)C(=O)c1ccc(NC(=O)CCl)cc1C2=O | -71.6% (active)
N#C/C(=C\c1cc(O)c(O)c(O)c1)C(N)=O | 89.4%
CC(=O)OCCO | 107%
O=C(NCc1ccco1)Nc1c(Cl)cc(Cl)cc1Cl | 96.5%
O=C(O)CCCCNC(=O)c1ccccc1 | 113%
S=c1[nH]ccn1-c1ccccc1Cl | 108%
CN(C)c1ccc2oc(=O)c3ccccc3c2c1 | 109%
CCOC(=O)C(O)C(O)C(=O)OCC (stereo unspecified) | 108%
O=C(O)C(Cc1ccccc1)C(=O)O | 111%
N#CCCN(CCCN1CCOCC1)CN1C(=O)c2ccccc2C1=O | 108%
CCCCCCCCO | 99.3%
CC1OC(Oc2c(-c3ccc(O)c(O)c3)oc3cc(O)cc(O)c3c2=O)C(O)C(O)C1O (stereo unspecified) | 111%
CC(=Nc1ccccc1)C1=C(O)C(Cc2cccc(F)c2)NC1=O (stereo unspecified) | -46.2% (active)
CCCC(=O)c1cc(C)ccc1OC | 116%
O=C(CS)Nc1ccc2ccccc2c1 | 116%
CCCC1(c2ccccc2)NC(=O)NC1=O (stereo unspecified) | 113%
CNS(=O)(=O)c1ccc(Cl)c(Cl)c1 | 98.7%
CC1CC(O)CC(C)(C)C1 (stereo unspecified) | 101%
Cc1cc(N)c(S(=O)(=O)O)c(N)c1 | 101%
O=C(O)C(c1ccccc1)C(O)c1ccccc1 (stereo unspecified) | 105%
COC1=CC(=O)c2nc(Cl)ccc2C1=O | -42.1% (active)
